In the library only some 2.4% were active in any assay of this set; here they are far more common.
D2 antagonist: HTS Assay for Allosteric Antagonists of the Human D2 Dopamine Receptor: Primary Screen for Antagonists | hit rate 2% among 340,000 | D(2) dopamine receptor (Homo sapiens), P14416 | inhibition, % at 10 µM | HEK293 TREx D2 cells, calcium flux, dopamine EC80; in the data active means inhibition above about 30%; inactive means below that, where a call was filed; further: 0% is about no effect
Target sequence (P14416 whole entry, looked up): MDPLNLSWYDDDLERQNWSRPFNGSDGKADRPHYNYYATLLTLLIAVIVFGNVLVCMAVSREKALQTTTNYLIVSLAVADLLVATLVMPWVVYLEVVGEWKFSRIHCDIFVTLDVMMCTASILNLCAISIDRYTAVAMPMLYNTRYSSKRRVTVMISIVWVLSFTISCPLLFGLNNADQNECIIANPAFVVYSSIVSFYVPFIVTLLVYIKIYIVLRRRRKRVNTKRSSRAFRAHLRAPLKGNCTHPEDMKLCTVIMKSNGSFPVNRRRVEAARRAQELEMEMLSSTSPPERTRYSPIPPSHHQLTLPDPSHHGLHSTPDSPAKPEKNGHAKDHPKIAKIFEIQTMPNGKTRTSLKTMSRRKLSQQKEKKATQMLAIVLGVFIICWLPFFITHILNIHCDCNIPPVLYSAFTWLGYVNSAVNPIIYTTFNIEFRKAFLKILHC
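Measurement of antagonist activity uses fluorescent calcium dye in inducible HEK293 T-REx D2 cells: 10 s baseline, compound addition with 180 s read, EC80 dopamine addition with a further 180 s read.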
D2 PAM-1: HTS Assay for Positive Allosteric Modulators of the Human D2 Dopamine Receptor: Primary Screen for Potentiators; HEK293 T-REx D2, calcium flux, EC20 dopamine potentiation; potentiation, % at 10 µM; hit rate 0.34% among 340,000; AID 485347, 2010;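 active means potentiation over 3 SD above the plate norm, cut at about 30% in these data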; further: 0% is about no effect
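Tetracycline-induced Hek293 Trex D2 cells, force-coupled to calcium, loaded with no-wash calcium dye. Compound added with 180 s kinetic read for agonism, then EC20 dopamine and a further 180 s read for potentiation.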
D2 ag-1: Beta-Arrestin HTS for Positive Allosteric Modulators of the Human D2 Dopamine Receptor: Agonists; D(2) dopamine receptor (Homo sapiens), P14416; DiscoveRx PathHunter D2 beta-arrestin, luminescence, 90 min; 100% = 57 uM dopamine signal; activation, % (concentration not given with the values); hit rate 0.084% among 360,000; in the data active means activation above about 40%; inconclusive means between about 15% and that limit
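Agonist mode: compounds alone added to overnight-plated D2 PathHunter cells for 90 min at 37 C, with 57 uM final dopamine (EC100) defining full response. Beta-arrestin recruitment detected by chemiluminescent reagent, read after 1 h at ambient temperature.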
D2 PAM-2: Beta-Arrestin HTS for Positive Allosteric Modulators of the Human D2 Dopamine Receptor: Potentiators; D(2) dopamine receptor (Homo sapiens), P14416; hit rate 0.23% among 360,000; DiscoveRx D2 beta-arrestin cells, luminescence, 90 min; 100% = 57 uM dopamine signal; AID 624464, 2012; potentiation, % (test concentration not listed); in the data active means potentiation above about 50%; inconclusive means mostly about 30% to 49%
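D2 cells co-treated with compound plus 50 nM dopamine (EC20) for 90 min at 37 deg C to detect potentiation. Beta-arrestin recruitment was read as enzyme-fragment luminescence after 1 h at ambient temperature. Full response was set by 57 uM dopamine.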
D2 ag-2: HTS Assay for Allosteric Agonists of the Human D2 Dopamine Receptor: Primary Screen for Agonists; D(2) dopamine receptor (Homo sapiens), P14416; HEK293 T-REx D2 cells, calcium flux agonist mode; activation, % at 2 µM; hit rate 0.53% among 340,000; AID 485358, 2010;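 active means activation over 3 SD above normal in the single-dose calcium agonist read, cut at about 30% in these data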; further: 0% is about no effect
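HEK293 Trex D2 cells, tetracycline-induced, o/n 30 C 5% CO2; no-wash Ca dye, RT 30–90 min; 10-cycle baseline, 23 nl cpd added, kinetic Ca read 180 s; agonist hits = positive Ca response.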
D3 arrestin ag: qHTS of D3 Dopamine Receptor Agonist: D3 Dopamine Receptor B-arrestin Agonist Confirmatory Assay. shares compounds with D2 ag-2. DiscoveRx D3 beta-arrestin cells, luminescence, 90 min. Potency, µM (doses to about 76.9 µM), inactives show top-dose activation, actives largely listed as activators. hit rate 4% among 2,300. AID 720506, 2013;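 further: potency means the concentration at half of the fitted maximal effect; 100% = dopamine control response; nearly all actives have a fitted effect of over 70% in size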
D2 ag-3: qHTS of D3 Dopamine Receptor Agonist: D2 Dopamine Receptor B-arrestin Agonist Counterscreen. shares compounds with D2 ag-2. DiscoveRx PathHunter D2 beta-arrestin, luminescence, 90 min; response scale: percent relative to full dopamine signal. Potency, µM (titrated, usually from 76.9 µM), for the others: top-dose activation, most hits filed as activators. hit rate 5.9% among 2,300; further: potency means the concentration at half of the fitted maximal effect; % of control where 0% means no effect; nearly all actives have a fitted effect of over 70% in size
* marks the source's active call; other numbers are inactive results; u = inconclusive; x = not tested or not shown. Unless noted, the call rests on the fitted dose curve; in most records, active means well fitted activation curve with a large enough effect; inconclusive means small, poorly fitted or top-dose-only effect; inactive means flat fitted curve, though single readings scatter.

SMILES	D2 antagonist	D2 PAM-1	D2 ag-1	D2 PAM-2	D2 ag-2	D3 arrestin ag	D2 ag-3
COc1ccc(N(CCC(=O)O)S(=O)(=O)c2ccc(C)c(C)c2)cc1	4.9	-6.4	-0.4	-3.1	-0.1	x	x
Cc1ccc(CN2CCN(Cc3cccn3-c3ccccn3)CC2CCO)cc1 (stereo unspecified)	-6.5	-17.8	-2.0	-13.1	-0.7	x	x
CCOC(=O)c1c(NC(=O)CSc2cn(CCNC(=O)c3ccc(OC)c(OC)c3)c3ccccc23)sc2c1CCCC2	x	-6.3	x	x	x	x	x
COc1cc(C(=O)Nc2ccc3oc(-c4ccccc4)nc3c2)cc(OC)c1OC	x	4.3	x	x	0.0	x	x
O=C(/C=C/c1ccccc1[N+](=O)[O-])NNC(=O)c1ccncc1	0.4	0.5	-3.4	-5.1	1.4	-15.7%	-11.0%
CCN(Cc1ccncc1)C(=O)c1ccccc1NS(=O)(=O)c1ccc(Br)cc1	x	-4.0	-4.1	-12.2	x	0.3%	1.0%
CCc1nc(Oc2cccc(F)c2)c2oc3ccccc3c2n1	x	1.8	x	x	0.2	x	x
COc1ccc(C)cc1NC(=O)CCn1nc(C)cc1C	x	10.0	x	x	0.9	x	x
CCOC(=O)COc1cccc2c(=O)n(CC(=O)N3CCCCC3)ccc12	21.5	4.5	1.7	-4.3	0.3	x	x
CCOC(=O)c1c(NC(C)=O)c2c3c(sc2n1Cc1nc(-c2ccccc2Cl)oc1C)CCCC3	x	4.5	x	x	-0.2	x	x
Cc1ccc2[nH]c(=O)c(CN(C(=O)c3cccc([N+](=O)[O-])c3)C(C)C)cc2c1	-4.3	-33.9	-0.1	-2.7	49.6*	-4.2%	-0.2%
O=C(c1ccccc1)N1CCN(Cc2cccc(Oc3ccccc3)c2)CC1	-1.1	-31.3	1.4	-5.7	49.4*	8.2%	5.7%
CCc1nc(N2CCOCC2)c(C#N)c2c1COC(C)(C)C2	-13.8	-1.5	1.6	-3.2	-3.0	x	x
CCOC(=O)N1CCc2c(sc(N)c2C#N)C1	58.2*	-25.9	u	54.1*	74.5*	u	u
COc1ccc(C)cc1NC(=O)CCN1CCN(c2ccccc2)CC1	81.7*	-24.8	u	-12.6	78.9*	u	u
CCOc1ccc(CCNC(=O)Cn2ncn3c(cc4ccccc43)c2=O)cc1OCC	x	-0.8	x	x	-0.3	x	x
Cc1cc(C(C)(C)C)cc(S(=O)(=O)NCCc2ccncc2)c1C	1.5	4.2	1.5	1.9	1.7	-2.1%	0.4%
COc1cccc(-n2c(SCC(N)=O)nc3ccccc3c2=O)c1	27.9	10.6	-0.6	3.6	5.3	x	x
Cc1ccc(C)c(CN2C(=O)c3ccccc3S(=O)c3ccc(C(=O)NCCc4ccc(Cl)cc4)cc32)c1 (stereo unspecified)	x	7.6	x	x	0.5	x	x
O=c1nc2ccccc2c2n1CC(CN1CCN(c3ccc(F)cc3)CC1)N2 (stereo unspecified)	-12.9	12.5	-3.0	-7.6	3.4	x	x
CCOc1ccc(CNC(=O)c2cc3c(=O)n(Cc4cccs4)ccc3nc2C)cc1	x	-22.2	x	x	-0.6	x	x
Cc1cc2nc(C3CCN(CC4COc5ccccc5O4)CC3)[nH]c2cc1C (stereo unspecified)	10.7	-18.7	4.2	-8.5	46.9*	16.7%	u
Cc1ccc(S(=O)(=O)NCC(c2ccc3c(c2)OCO3)N2CCN(c3ccccc3)CC2)cc1 (stereo unspecified)	67.4*	-26.9	u	8.8	63.7*	19.8%	u
COC(=O)c1c(C)oc2ccc(N(C(=O)Oc3ccccc3)S(=O)(=O)c3ccc(C(C)(C)C)cc3)cc12	x	-3.6	x	x	-1.5	x	x
COC(=O)c1ccc(/C=C(\C#N)C(=O)NC(C)c2ccccc2)cc1 (stereo unspecified)	8.1	10.0	-6.9	-9.1	-0.8	x	x
SMILES	D2 antagonist	D2 PAM-1	D2 ag-1	D2 PAM-2	D2 ag-2	D3 arrestin ag	D2 ag-3
CC[n+]1c(/C=C/C=C/N(C(C)=O)c2ccccc2)sc2cc(OC)ccc21	14.6	-14.4	12.4	-30.4	72.6*	21.1%	u
O=C(CN1C(=O)COc2ccc(S(=O)(=O)N3CCOCC3)cc21)N1CCN(c2ccc(F)cc2)CC1	x	1.3	x	x	0.5	x	x
Cc1ccc(NC(=O)CN2CCSc3ccc(S(=O)(=O)N4CCCC4)cc32)cc1C	x	-6.3	x	x	0.0	x	x
CC(O)CNCCOc1ccccc1-c1ccccc1 (stereo unspecified)	57.8*	-24.0	1.8	-11.7	57.9*	-9.9%	11.8%
Cc1cccc(Cn2c(=O)oc3ccc(C)cc32)c1	31.5*	10.7	2.9	-4.0	23.8	-7.7%	-2.5%
O=C(Cn1c(SCCOc2ccccc2Cl)nc2ccccc21)N1CCOCC1	x	-9.8	x	x	x	x	x
N#Cc1ccc(NC(=O)Cn2c3[n+](c4ccc(C(F)(F)F)cc42)CCCCC3)cc1	-16.8	-11.8	-4.3	-18.3	0.0	x	x
COc1cccc(CN2CCN(C(=O)CC(C)C)CC2)c1	-20.2	-9.7	3.1	11.6	54.9*	12.1%	8.2%
CC(Sc1nc(=O)cc(N)n1CCc1ccccc1)C(=O)Nc1ccccc1C#N (stereo unspecified)	x	-5.6	x	x	0.0	x	x
N#Cc1c(/N=C\c2ccc(O)c([N+](=O)[O-])c2)sc2c1CCCC2	17.6	-22.9	u	20.3	66.6*	u	12.9%
O=C(c1cc2ccccc2o1)N1CCN(CCOc2ccccc2)CC1	96.2*	-37.8	u	-26.9	75.6*	0.199µM*	u
CCOc1ccc(C2C(C(N)=O)=C(C)Nc3nc(SCc4ccccc4)nn32)cc1 (stereo unspecified)	x	-24.7	x	x	-0.8	x	x
CCOC(=O)c1cc(S(=O)(=O)Nc2ccc(OC)c(Cl)c2)[nH]n1	x	-3.1	x	x	0.6	x	x
CCOC(=O)CC1C(=O)NCCN1C(=O)c1ccc(C)cc1 (stereo unspecified)	8.2	-1.7	-3.1	25.7	0.0	x	x
O=C(CSc1cc(Cl)ccc1Cl)NC1CC1	0.4	14.9	-4.9	-6.2	0.2	x	x

Screens (PubChem)
